# Tested on: SUM149
# Assay: percent difference in area under dose-response curve of relative cell number, RPMI vs HPLM; higher = drug relatively more effective in HPLM than RPMI (negative = less effective in HPLM)
# Conditions: treatment time: 72 h; dose range: 10-point, 1 nM to 20 µM; media compared: RPMI vs HPLM
# Description: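 SUM149 triple-negative breast cancer cells, 500 cells/well in 384-well plates, were grown in RPMI or human plasma-like medium (HPLM) with 5% dialyzed FBS. They were pin-transferred with an anticancer plus metabolic-inhibitor library in 10-point dose series (20 µM to 1 nM). After 72 h, cells were fixed, stained with bisbenzimide and counted by Acumen plate cytometry. The AUC of relative survival vs dose was computed per medium, and the percent difference in AUC between RPMI and HPLM is reported.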
row,SMILES,percent difference in area under dose-response curve
1,CN1CCN(CCOc2cc(OC3CCOCC3)c3c(Nc4c(Cl)ccc5c4OCO5)ncnc3c2)CC1 [Saracatinib],14.3%
2,Cc1cnc(Nc2ccc(OCCN3CCCC3)cc2)nc1Nc1cccc(S(=O)(=O)NC(C)(C)C)c1,-10.7%
3,CO[C@H]1C[C@@H]2CC[C@@H](C)[C@@](O)(O2)C(=O)C(=O)N2CCCC[C@H]2C(=O)O[C@H]([C@H](C)C[C@@H]2CC[C@@H](OP(C)(C)=O)[C@H](OC)C2)CC(=O)[C@H](C)/C=C(\C)[C@@H](O)[C@@H](OC)C(=O)[C@H](C)C[C@H](C)/C=C/C=C/C=C/1C [Deforolimus],2.18%
4,Cn1cnc([N+](=O)[O-])c1Sc1ncnc2[nH]cnc12 [Azathioprine],-50.6%
5,CC(=O)Nc1cccc(-n2c(=O)n(C3CC3)c(=O)c3c(Nc4ccc(I)cc4F)n(C)c(=O)c(C)c32)c1,-18.1%
6,OCCN(CCO)c1nc(N2CCCCC2)c2nc(N(CCO)CCO)nc(N3CCCCC3)c2n1 [Dipyridamole],2.66%
7,CS(=O)(=O)N1CCN(Cc2cc3nc(-c4cccc5[nH]ncc45)nc(N4CCOCC4)c3s2)CC1,-4.07%
8,C=CC(=O)Nc1cccc(Oc2nc(Nc3ccc(N4CCN(C)CC4)cc3OC)ncc2Cl)c1,3.23%
9,CC(NC(=O)c1ccccc1/N=C/c1c(O)ccc2ccccc12)c1ccccc1 (stereo not given) [Sirtinol],-4.04%
10,O=c1[nH]c(=O)n([C@H]2C[C@H](O)[C@@H](CO)O2)cc1F [Floxuridine],14.1%
11,CC1(COc2ccc3c(c2)ncn3-c2ccc3cccc(N4CCC(N)CC4)c3n2)COC1 [Crenolanib],-11.6%
12,Cc1cn(-c2cc(NC(=O)c3ccc(C)c(Nc4nccc(-c5cccnc5)n4)c3)cc(C(F)(F)F)c2)cn1 [Nilotinib],-3.16%
13,Cc1cnc(Nc2ccc(OCCN3CCCC3)cc2)nc1Nc1cccc(S(=O)(=O)NC(C)(C)C)c1 [Fedratinib],-9.15%
14,O=C(NOCC1CC1)c1ccc(F)c(F)c1Nc1ccc(I)cc1Cl,4.08%
15,COC(=O)Nc1ccc(-c2nc(N3CCOCC3)c3cnn(C4CCN(C(=O)OC)CC4)c3n2)cc1,0.775%
16,CC(C)(C)c1cc(C(=O)C(C#N)=NNc2cccc(Cl)c2)no1,-6.64%
17,Fc1cc(-c2cccc3ncc(-c4cnn(C5CCNCC5)c4)nc23)cc(F)c1CN1CCOCC1,2.04%
18,CNC(=O)c1cc(COc2nnc(Nc3ccc(Cl)cc3)c3ccoc23)ccn1 [Telatinib],2.16%
19,CNC(=O)c1ccccc1Sc1ccc2c(/C=C/c3ccccn3)n[nH]c2c1 [Axitinib],-0.398%
20,O=C(Nc1c[nH]nc1-c1nc2ccc(CN3CCOCC3)cc2[nH]1)NC1CC1,-10.6%

row,SMILES,percent difference in area under dose-response curve
1,COc1cc(Nc2ncc3c(n2)-c2ccc(Cl)cc2C(c2c(F)cccc2OC)=NC3)ccc1C(=O)O,-13.5%
2,Cc1cc2c(F)c(Oc3ncnn4cc(OC[C@@H](C)O)c(C)c34)ccc2[nH]1 [Brivanib],-2.59%
3,CNC(=O)c1cc(Oc2ccc(NC(=O)Nc3ccc(Cl)c(C(F)(F)F)c3)c(F)c2)ccn1 [Regorafenib],-5.08%
4,COc1cc2nccc(Oc3ccc(NC(=O)Nc4cc(C)on4)c(Cl)c3)c2cc1OC [Tivozanib],7.69%
5,O=c1[nH]cc(F)c(=O)[nH]1 [5_Fluorouracil],0.782%
6,CN(C)Cc1c(C(=O)NCCOc2ccc(C(=O)NO)cc2)oc2ccccc12,0.731%
7,CC(C)C[C@H](NC(=O)CNC(=O)c1cc(Cl)ccc1Cl)B(O)O,-12.2%
8,COC(=O)Nc1nc2cc(C(=O)c3cccs3)ccc2[nH]1 [Nocodazole],-17.2%
9,Cc1ccc(NC(=O)c2ccc(CN3CCN(C)CC3)cc2)cc1Nc1nc(-c2cccnc2)cs1 [Masitinib],-3.29%
10,C[C@H]1[C@H](OC(=O)CCC(=O)O)O[C@@H]2O[C@@]3(C)CC[C@H]4[C@H](C)CC[C@@H]1[C@@]24OO3 [Artesunate],-1.87%
11,Nc1nccc(Oc2ccc(NC(=O)c3c[nH]cc(-c4ccc(F)cc4)c3=O)cc2F)c1Cl,-4.65%
12,O=C(Nc1ccc(OC(F)(F)F)cc1)c1sccc1NCc1ccnc2ccccc12,6.56%
13,CCCCCCCCCCCCC/C=C/[C@@H](O)[C@H](CO)N(C)C [N_N_Dimethylsphingosine],6.06%
14,CN(C)Cc1ccc(-c2nc3cccc4c3n2CCNC4=O)cc1,-5.91%
15,O=C(Nc1ccccc1-c1cn2c(CN3CCNCC3)csc2n1)c1cnc2ccccc2n1,-8.03%
16,COc1cc(Br)c(Nc2nc(-c3c(C)nc4ncccn34)cs2)c(Br)c1,-0.202%
17,C[C@H](NC(=O)Cc1cc(F)cc(F)c1)C(=O)N[C@@H]1C(=O)N(C)c2ccccc2-c2ccccc21,8.45%
18,Cc1ccc(Nc2nccc(N(C)c3ccc4c(C)n(C)nc4c3)n2)cc1S(N)(=O)=O [Pazopanib],5.29%
19,O=C(/C=C/c1ccc2ccccc2n1)c1ccncc1,7.96%
20,Cc1ccc(C(=O)N(CCCN)[C@@H](c2oc3cc(Cl)ccc3c(=O)c2Cc2ccccc2)C(C)C)cc1,-42.1%

# Reference: the supplement of paper PMC11383364
